The values below come from PubChem BioAssay (EPA / NIEHS).

Activity calls are given as the source filed them. The calls were made as follows: active = hit-call score of the fitted dose curve at least 0.9, where 1 is the maximum; inactive = score below 0.9.

The assay in a line: IUF_NPC1_viability_72hr: Viability Assessment at 72 hours in the Leibniz Research Institute for Environmental Medicine (IUF) Neural Progenitor Cell Proliferation Assay (NPC1) (AID 2284209). The method in brief:
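Alamar blue fluorescence (RFU) after 72 h exposure, normalized to DMSO baseline. hNPC spheres from GW 16-19 fetal cortex, single sphere per well in growth-factor medium; no compound renewal.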
Consider `CN1CCC[C@H]1c1cccnc1`, for which the compound was called inactive.
Turning to `CC1=C(/C=C/C(C)=C/C=C/C(C)=C/C(=O)O)C(C)(C)CCC1`, the compound was called inactive.
`CC#C[C@]1(O)CC[C@H]2[C@@H]3CCC4=CC(=O)CCC4=C3[C@@H](c3ccc(N(C)C)cc3)C[C@@]21C`: the outcome was inactive.
